Reference: PubChem BioAssay (NCI)
Several values for one entry are separate records, joined by “and”; a condition that tells them apart may be missing. Identical values can stand only once. This is part of a sample that, as a whole, favours compounds with a hit. Of some 83,000 tested, about 20% had one in any assay.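 Treatment: one concentration, 48 hours, 96-well format. Scoring: percent growth, with anything below 10 considered active.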

How the values were obtained:
Test in all cases: NCI-60 one-dose screen, 48 h (100 = growth as untreated, 0 = no growth, -100 = all killed)
[1] = test system: SK-MEL-2 melanoma
[2] = test system: EKVX NSCLC; details: 10 µM unless noted
[3] = test system: SN12C renal
[4] = test system: UO-31 renal; details: 10 µM unless noted
[5] = test system: TK-10 renal; details: 10 µM unless noted
[6] = test system: ACHN renal
[7] = test system: CAKI-1 renal; details: 10 µM unless noted
[8] = test system: A498 renal
[9] = test system: CCRF-CEM leukemia; details: 10 µM unless noted
[10] = test system: MOLT-4 leukemia

Measured: growth

C/C=C(/C(=O)NC(N)=O)C(C)C
inactive: [1]; 10 µM unless noted 109% | [2] 112% | [3]; 10 µM unless noted 102% | [4] 100% | [5] 117% | [6]; 10 µM unless noted 110% | [7] 104% | [8]; 10 µM unless noted 102% | [9] 111% | [10]; 10 µM unless noted 92.3%

O=c1ccn2c(n1)OC1CC2OC1COC(c1ccccc1)(c1ccccc1)c1ccccc1 (stereo not drawn)
inactive: [1]; 10 µM 113% | [1]; 100 µM 31.5% | [2] 96.3% [100 µM] | [3]; 10 µM 103% | [3]; 100 µM 69.2% | [5] 134% [100 µM] | [6]; 10 µM 92% | [6]; 100 µM 82.5% | [8]; 10 µM 116% | [8]; 100 µM 139% | [9] 81.8% [100 µM] | [10]; 10 µM 104% | [10]; 100 µM 74.4%

CCOP(=O)(OCC)/C(C#N)=C/c1c(C)[nH]c2ccccc12
inactive: [1]; 10 µM unless noted 99.2% | [2] 97.4% | [3]; 10 µM unless noted 92% | [4] 72.8% | [5] 93.2% | [6]; 10 µM unless noted 102% | [7] 51% | [8]; 10 µM unless noted 116% | [9] 89.6% | [10]; 10 µM unless noted 97.9%

O=[N+]([O-])c1ccc(N2CCN=N2)cc1
inactive: [1]; 10 µM unless noted 92.2% | [2] 85.7% | [3]; 10 µM unless noted 88.9% | [4] 64.3% | [5] 85.5% | [6]; 10 µM unless noted 64.9% | [7] 79.4% | [8]; 10 µM unless noted 72.3% | [9] 91.2% | [10]; 10 µM unless noted 90.8%

S=c1nn[nH]n1C1CCCCC1
inactive: [1]; 10 µM unless noted 129% | [2] 106% | [3]; 10 µM unless noted 105% | [4] 100% | [5] 118% | [6]; 10 µM unless noted 109% | [7] 108% | [8]; 10 µM unless noted 87.5% | [9] 93.9% | [10]; 10 µM unless noted 115%

Oc1ccc(O)c(-c2ccccc2)c1
inactive: [1]; 10 µM unless noted 72.5% | [2] 77.7% | [3]; 10 µM unless noted 68% | [4] 43.4% | [5] 96.8% | [6]; 10 µM unless noted 74.1% | [7] 74.6% | [8]; 10 µM unless noted 132% | [9] 10.1% | [10]; 10 µM unless noted 20.7%

C=CCN1C(=O)c2ccccc2C1=O
inactive: [1]; 10 µM unless noted 101% | [2] 104% | [3]; 10 µM unless noted 87.4% | [4] 78.3% | [5] 98.3% | [6]; 10 µM unless noted 102% | [7] 93.2% | [8]; 10 µM unless noted 92% | [9] 93.3% | [10]; 10 µM unless noted 102%

Clc1ccc2c(c1)N(C1CCCN(Cc3ccccc3)C1)c1ccccc1S2 (stereo not drawn)
inactive: [1]; 10 µM unless noted 17.1% | [2] 74.4% | [3]; 10 µM unless noted 39.7% | [4] 66.7% | [5] 98.6% | [6]; 10 µM unless noted 52.5% | [7] 48.7% | [8]; 10 µM unless noted 70.6% | [9] 39.7% | [10]; 10 µM unless noted 70.3%

Cc1onc(-c2c(F)cccc2Cl)c1-c1ncc(-c2ccc(Cl)cc2)o1
inactive: [1]; 10 µM unless noted 104% and 80% | [2] 53% | [3]; 10 µM unless noted 71.9% and 37.3% | [4] 53.4% and 37.7% | [5] 84% and 53.8% | [6]; 10 µM unless noted 46.1% and 31.3% | [7] 14% and 32% | [8]; 10 µM unless noted 69.8% and 85.8% | [9] 41.5% | [10]; 10 µM unless noted 42.4% and 16.1%

O=C(Nc1ccccc1)OCC(CN1CCCCC1)OC(=O)Nc1ccccc1 (stereo not drawn)
inactive: [1]; 10 µM unless noted 85.6% and 108% | [2] 82.5% | [3]; 10 µM unless noted 77.5% and 94% | [4] 53.5% and 66.7% | [5] 93.2% and 104% | [6]; 10 µM unless noted 72.9% and 92.8% | [7] 71.6% and 86% | [8]; 10 µM unless noted 79.5% and 68.7% | [9] 82.3% | [10]; 10 µM unless noted 64.8% and 87.9%
